{"source": "PubChem BioAssay AID2315", "about": "(National Center for Advancing Translational Sciences (NCATS), 2010)", "note": "In all, about 290,000 compounds went through this assay and about 27,000 (9.3%) were called active. The full list was thinned out, with actives kept by preference. Values without a mark were called inactive. No stated cut-off is given here; in the data, active means inhibition mostly above about 28% (no sharp cut-off); inactive means mostly below about 43%.", "data": [{"test": "A qHTS for Small Molecule Inhibitors of Shiga Toxin; further: 0% is about no effect", "details": "Vero cells, Shiga toxin protein synthesis inhibition reporter; at 38.7 µM, stronger effect = higher value", "values": [{"molecule": "CN(C(=O)c1ccno1)c1nnc(-c2cccnc2)s1", "inhibition": "5.36%"}, {"molecule": "CN(C)c1nc(NN)nc(Nc2ccc(F)cc2)n1", "inhibition": "-6.82%"}, {"molecule": "COc1ccc(-c2nc(N)ncc2-c2ccc(Cl)cc2)c(O)c1", "inhibition": "8.54%"}, {"molecule": "O=C(CSc1ncccn1)NC(=O)NCc1ccccc1", "inhibition": "34.2%"}, {"molecule": "COc1ccccc1C(=O)NCc1nnc(SC(C)C(=O)Nc2nccs2)n1C", "note": "(stereo not drawn)", "inhibition": "10.7%"}, {"molecule": "O=c1c(-c2ccccc2)coc2c(CN3CCOCC3)c(O)ccc12", "inhibition": "7.81%"}, {"molecule": "Cc1c(C(=O)N2CCCc3ccccc32)sc2nc(-c3ccccc3)cn12", "inhibition": "21.5%"}, {"molecule": "Cc1c(C)c(C)c(S(=O)(=O)N2CCC3(CC2)OCCO3)c(C)c1C", "inhibition": "-4.05%"}, {"molecule": "Cc1ccc(OCC(=O)NCCCNC(=O)c2cccnc2)cc1C", "inhibition": "-10.2%"}, {"molecule": "CCc1ccc(-c2nnn(Cc3nc4ccccc4s3)n2)cc1", "inhibition": "81% (active)"}, {"molecule": "C/C(=C/c1ccccc1)C(=O)N1CCN(c2ccccc2)CC1", "inhibition": "18.9%"}, {"molecule": "C=C(C)CNC(=S)Nc1ccc(S(=O)(=O)Nc2cnc3ccccc3n2)cc1", "inhibition": "6.75%"}, {"molecule": "COc1ccc2nc(Nc3nc4ccc(NC(C)=O)cc4s3)sc2c1", "inhibition": "35.3%"}, {"molecule": "COc1ccc(OCC(O)CN(C)C(=O)C(C)Oc2ccccc2)cc1", "note": "(stereo not drawn)", "inhibition": "-1.44%"}, {"molecule": "Cc1cc(C)nc(N/N=C/c2c(C)oc3ccccc23)n1", "inhibition": "29.2%"}, {"molecule": "COC(=O)c1sc(-c2ccc(C(C)(C)C)cc2)cc1NC(=O)/C=C/C(=O)O", "inhibition": "108% (active)"}, {"molecule": "CC(=O)Nc1ccc(NC(=O)c2ccc3c(c2)C(=O)N(c2ccccc2C)C3=O)cc1", "inhibition": "-4.3%"}, {"molecule": "C/[N+]([O-])=C\\c1ccc([N+](=O)[O-])o1", "inhibition": "-7.77%"}, {"molecule": "CC12CN3CCN(CC(C3)/C1=N\\NC(=O)c1ccccc1N)C2", "inhibition": "60.8% (active)"}, {"molecule": "Cc1c(CNCCc2ccccc2)c(C(=O)O)c(C)n1-c1ccccc1", "inhibition": "-0.721%"}, {"molecule": "COc1ccc(C(CNC(=O)COc2ccc([N+](=O)[O-])cc2)N2CCCCC2)cc1", "note": "(stereo not drawn)", "inhibition": "-4.67%"}, {"molecule": "COc1ccc(N2CCN(C(=O)c3ccc4c(Cl)c5c(nc4c3)CCCC5)CC2)cc1", "inhibition": "-17.4%"}, {"molecule": "CSCCC(NS(=O)(=O)c1ccc(C)cc1)C(=O)N1CCCC1", "note": "(stereo not drawn)", "inhibition": "-8.89%"}, {"molecule": "CCOC(=O)N1CCC(NC(=O)CCc2ccccc2)CC1", "inhibition": "-1.93%"}, {"molecule": "CCOc1ccc(S(=O)(=O)N2CCC(C(=O)NCc3ccccn3)CC2)cc1Cl", "inhibition": "3.21%"}, {"molecule": "Cc1ccc(C(=O)COc2cccc(NC(=O)c3ccco3)c2)cc1", "inhibition": "14.8%"}, {"molecule": "COc1ccccc1N1CCN(C(=O)c2cc(=O)c3cc(C)ccc3o2)CC1", "inhibition": "19.1%"}, {"molecule": "N#Cc1c(-c2ccccc2)nc(SCc2cccc(C(F)(F)F)c2)[nH]c1=O", "inhibition": "-1.96%"}, {"molecule": "Cn1c(SCc2ccc(F)cc2)nnc1-c1ccncc1", "inhibition": "3.38%"}, {"molecule": "Cc1csc(NC(=S)Nc2cccc(Cl)c2)n1", "inhibition": "126% (active)"}, {"molecule": "COc1ccc(NC(=O)CCC(=O)Nc2nnc(C3CCCCC3)s2)cc1", "inhibition": "-3.77%"}, {"molecule": "CC(C)c1cc(C(=O)N/N=C/C(Br)=C/c2ccccc2)n[nH]1", "inhibition": "47.5% (active)"}, {"molecule": "Cc1ccc(C(=O)NCCNC(=O)c2cnccn2)cc1", "inhibition": "3.15%"}, {"molecule": "COc1ccc(C(=O)CSc2nccc(=O)[nH]2)cc1", "inhibition": "11%"}, {"molecule": "Cc1ccc(NC(=O)c2ccn(C(=O)Nc3ccccc3)n2)c(C)c1", "inhibition": "92.2% (active)"}, {"molecule": "COC(=O)[C@@H](Cc1ccccc1)NC(=O)NCCc1ccccc1", "inhibition": "15.6%"}, {"molecule": "COc1ccc2c(c1)C(=C(C#N)C#N)C(=O)N2CCc1ccccc1", "inhibition": "6.44%"}, {"molecule": "CCOC(=O)N1CCN(Cc2nc(N)nc(Nc3ccc(C)cc3)n2)CC1", "inhibition": "16.1%"}, {"molecule": "Cn1c(CN2CCOCC2)nc2cc(NC(=O)c3ccc(Cl)cc3)ccc21", "inhibition": "69.5% (active)"}, {"molecule": "O=S(=O)(NCCCCCCNS(=O)(=O)c1c(F)cccc1F)c1ccc2c(c1)OCCO2", "inhibition": "-3.9%"}, {"molecule": "c1ccc(Nc2nc(-c3ccncc3)cs2)nc1", "inhibition": "75.1% (active)"}, {"molecule": "O=C(Nc1ccccc1C(=O)N1CCCCCC1)c1ccccc1Cl", "inhibition": "-4.45%"}, {"molecule": "COc1ccc(NC(=O)NNC(=O)COc2cc(C)c(Cl)c(C)c2)c(OC)c1", "inhibition": "-7.12%"}, {"molecule": "Brc1ccc(-c2n(-c3ccccn3)c3ccccc3[n+]2-c2ccccn2)cc1", "inhibition": "12.9%"}, {"molecule": "c1ccc2[nH]c(-c3nc4ccccc4[nH]3)nc2c1", "inhibition": "107% (active)"}, {"molecule": "CN(C)CCN=c1cc(-c2ccccc2)oc2ccc(Cl)cc12", "inhibition": "129% (active)"}, {"molecule": "CCCCNC(=O)N(O)C1N(/N=C/c2ccc(N(C)C)cc2)C(=S)SC1(C)C", "note": "(stereo not drawn)", "inhibition": "-5.76%"}, {"molecule": "COc1nnc(-c2ccc(C)c(S(=O)(=O)N(C)C)c2)c2ccccc12", "inhibition": "22.7%"}, {"molecule": "COc1cc(C(=O)OCC(=O)NC(C)CCc2ccccc2)cc(OC)c1OC", "note": "(stereo not drawn)", "inhibition": "-9.96%"}, {"molecule": "OCCCNc1nccc(-c2cc(Nc3cccc(Cl)c3)ncn2)n1", "inhibition": "51.3% (active)"}, {"molecule": "CC1CCN(CC(=O)Nc2nccs2)CC1", "inhibition": "-4.28%"}, {"molecule": "Cc1ccc2ccc3c(c2n1)NS(=O)(=O)c1ccccc1-3", "inhibition": "-4.77%"}, {"molecule": "C#CC(C)(C)NC(=O)c1cnc(-c2ccccc2)nc1-c1ccccc1", "inhibition": "-5.15%"}, {"molecule": "COc1ccccc1C(=O)Nc1ccnn1C1CCN(C(=O)C(C)(C)C)CC1", "inhibition": "20.1%"}, {"molecule": "COc1cc(CO)ccc1OCC(=O)Nc1cccc2ccccc12", "inhibition": "-2.74%"}, {"molecule": "O=C(N/N=C/c1ccc(OCc2ccccc2)cc1)c1ccc(O)cc1", "inhibition": "51.1%"}, {"molecule": "COc1ccc(NCCc2ccccn2)cc1", "inhibition": "85% (active)"}, {"molecule": "COc1ccc(-c2nnc(NC(=O)CS(=O)(=O)c3ccc(Cl)cc3)o2)c(OC)c1", "inhibition": "3.54%"}, {"molecule": "COc1ccc(C2CC(c3cccs3)=NN2C(=O)CSc2nnc(N)s2)cc1OC", "note": "(stereo not drawn)", "inhibition": "-6.81%"}, {"molecule": "CC(=O)N1CCOc2ccc(S(=O)(=O)N3CCC(C(=O)Nc4ccccc4F)CC3)cc21", "inhibition": "-3.81%"}, {"molecule": "CC(C)(C)C1CCC(C(=O)NCC(c2cccs2)N2CCOCC2)CC1", "note": "(stereo not drawn)", "inhibition": "-2.93%"}, {"molecule": "O=C(NC1=NCCS1)[C@H](Cc1ccccc1)N1C(=O)c2ccccc2C1=O", "inhibition": "-5.83%"}, {"molecule": "COc1ccc(-c2nc(CCNC(=O)c3ccc(Br)o3)cs2)cc1", "inhibition": "20.3% (active)"}]}]}
